The text below walks through data of ChEMBL document CHEMBL3988442, “University of Dundee, Small-Polar-MMV Screening Library” (2021).

The target of experiment [1] is T1, Methionyl-tRNA synthetase, putative (Leishmania donovani (strain BPK282A1)) (UniProt E9BF75).
T1 sequence (whole entry): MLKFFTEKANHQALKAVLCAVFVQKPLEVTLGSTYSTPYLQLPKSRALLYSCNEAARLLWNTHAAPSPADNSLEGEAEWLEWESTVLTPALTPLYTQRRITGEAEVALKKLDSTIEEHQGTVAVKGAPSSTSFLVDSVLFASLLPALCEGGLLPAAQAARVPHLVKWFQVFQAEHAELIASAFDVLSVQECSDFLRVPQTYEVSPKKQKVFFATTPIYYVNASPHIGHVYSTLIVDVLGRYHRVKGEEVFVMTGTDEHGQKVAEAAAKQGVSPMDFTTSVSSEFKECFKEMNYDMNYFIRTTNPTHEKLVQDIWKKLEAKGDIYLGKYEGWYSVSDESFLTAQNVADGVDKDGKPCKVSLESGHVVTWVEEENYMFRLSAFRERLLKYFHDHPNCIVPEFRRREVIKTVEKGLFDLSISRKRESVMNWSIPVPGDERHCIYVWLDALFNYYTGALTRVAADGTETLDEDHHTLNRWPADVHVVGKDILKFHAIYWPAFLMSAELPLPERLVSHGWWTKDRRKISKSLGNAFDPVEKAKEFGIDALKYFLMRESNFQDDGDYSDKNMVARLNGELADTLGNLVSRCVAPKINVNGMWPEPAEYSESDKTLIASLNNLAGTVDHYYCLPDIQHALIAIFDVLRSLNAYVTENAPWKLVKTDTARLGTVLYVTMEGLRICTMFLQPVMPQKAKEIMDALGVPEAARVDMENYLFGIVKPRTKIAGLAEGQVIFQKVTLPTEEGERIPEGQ
Description: Leishmania donovani Methionine tRNA synthetase (LdMetRS):v7. Dose response assay. The experiment is classed as functional. Details: conc 80 nM, time 150 minutes.

The target of experiment [2] is Protein translocase subunit SecA (Escherichia coli (strain K12)) (UniProt P10408). Briefly: Assay to Identify E. coli SecA ATPase Inhibitors. Also noted: scale not given: direction of the effect not stated beside the values. It is filed as functional. The following applies: 30 µM.
Sequence of Protein translocase subunit SecA (Escherichia coli (strain K12)) (P10408 whole entry): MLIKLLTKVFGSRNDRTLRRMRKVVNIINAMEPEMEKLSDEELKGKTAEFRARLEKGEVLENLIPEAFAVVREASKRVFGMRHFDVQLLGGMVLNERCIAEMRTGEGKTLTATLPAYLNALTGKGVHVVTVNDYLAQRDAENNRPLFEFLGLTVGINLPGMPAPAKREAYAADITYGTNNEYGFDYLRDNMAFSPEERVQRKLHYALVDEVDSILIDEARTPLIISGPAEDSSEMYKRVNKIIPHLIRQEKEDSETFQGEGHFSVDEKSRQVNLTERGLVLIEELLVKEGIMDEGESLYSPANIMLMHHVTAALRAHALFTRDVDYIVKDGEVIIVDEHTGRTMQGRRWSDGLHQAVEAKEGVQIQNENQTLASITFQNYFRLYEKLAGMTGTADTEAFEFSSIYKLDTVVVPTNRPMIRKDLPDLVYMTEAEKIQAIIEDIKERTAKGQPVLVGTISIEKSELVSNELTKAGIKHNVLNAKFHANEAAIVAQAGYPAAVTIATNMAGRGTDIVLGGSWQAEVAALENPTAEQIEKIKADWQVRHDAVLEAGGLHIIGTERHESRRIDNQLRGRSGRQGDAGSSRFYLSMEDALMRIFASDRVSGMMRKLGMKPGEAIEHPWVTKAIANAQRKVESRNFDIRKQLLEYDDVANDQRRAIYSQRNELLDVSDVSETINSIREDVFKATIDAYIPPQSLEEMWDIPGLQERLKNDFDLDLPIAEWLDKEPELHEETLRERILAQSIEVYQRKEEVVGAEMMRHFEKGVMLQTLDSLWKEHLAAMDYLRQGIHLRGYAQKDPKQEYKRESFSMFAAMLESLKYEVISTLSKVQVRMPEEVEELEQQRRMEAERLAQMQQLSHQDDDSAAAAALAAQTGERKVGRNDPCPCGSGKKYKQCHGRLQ
The target in experiment [3] is T2, Ubiquitin-activating enzyme e1, putative (Leishmania donovani (strain BPK282A1)) (UniProt E9BSI1).
T2 sequence (whole entry): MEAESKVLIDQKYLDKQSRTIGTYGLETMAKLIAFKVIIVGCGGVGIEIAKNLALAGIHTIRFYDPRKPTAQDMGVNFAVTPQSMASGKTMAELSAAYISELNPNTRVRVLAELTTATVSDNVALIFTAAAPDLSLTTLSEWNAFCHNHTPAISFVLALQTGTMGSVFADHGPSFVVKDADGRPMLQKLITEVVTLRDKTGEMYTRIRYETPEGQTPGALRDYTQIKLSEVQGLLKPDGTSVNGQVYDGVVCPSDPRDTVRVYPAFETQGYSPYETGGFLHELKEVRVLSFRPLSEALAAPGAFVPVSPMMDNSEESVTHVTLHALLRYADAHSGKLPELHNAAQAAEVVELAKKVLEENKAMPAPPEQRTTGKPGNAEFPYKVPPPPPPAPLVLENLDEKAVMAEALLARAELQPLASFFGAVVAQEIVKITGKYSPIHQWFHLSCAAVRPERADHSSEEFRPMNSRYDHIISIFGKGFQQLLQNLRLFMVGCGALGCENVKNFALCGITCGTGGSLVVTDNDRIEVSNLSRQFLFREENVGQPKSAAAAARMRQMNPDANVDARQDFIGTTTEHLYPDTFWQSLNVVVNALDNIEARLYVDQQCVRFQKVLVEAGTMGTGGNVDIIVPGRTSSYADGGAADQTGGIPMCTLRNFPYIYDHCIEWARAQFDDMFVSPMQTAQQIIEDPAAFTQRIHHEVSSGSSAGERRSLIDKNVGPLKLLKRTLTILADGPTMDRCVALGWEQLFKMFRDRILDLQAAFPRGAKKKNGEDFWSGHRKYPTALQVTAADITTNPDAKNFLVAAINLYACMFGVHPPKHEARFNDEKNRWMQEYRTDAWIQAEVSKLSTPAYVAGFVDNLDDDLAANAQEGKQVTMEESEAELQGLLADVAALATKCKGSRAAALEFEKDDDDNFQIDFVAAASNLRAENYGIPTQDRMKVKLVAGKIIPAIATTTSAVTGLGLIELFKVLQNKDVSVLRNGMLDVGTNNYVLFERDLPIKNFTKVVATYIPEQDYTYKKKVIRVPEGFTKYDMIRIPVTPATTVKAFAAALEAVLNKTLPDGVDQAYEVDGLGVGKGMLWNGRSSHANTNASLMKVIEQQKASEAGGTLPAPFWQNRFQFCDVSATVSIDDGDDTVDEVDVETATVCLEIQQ
Briefly: Leishmania donovani Ubiquitin Activating Enzyme (LdE1). The following applies: 30 µM. The experiment is classed as functional. Also noted: scale not given: direction of the effect not stated beside the values.

Experiment [4] concerns the target AMP-activated protein kinase, AMPK (Homo sapiens) (UniProt P54646+O43741+P54619+Q9UGJ0+Q9Y478+Q13131+Q9UGI9). Briefly: AMP-dependent Kinase enzyme assay. An in vitro enzyme assay that detects ADP turnover that is directly proportional to AMPK activity. This uses naive AMPK that is activated during the assay with MK-8722. The following applies: 30 µM. The experiment is classed as functional. Also noted: scale not given: direction of the effect not stated beside the values.

Experiment [5] addresses Sialic acid-binding Ig-like lectin 9 (Homo sapiens) (UniProt Q9Y336). Description: Hs-Siglec9 ALPHAscreen SOP 20170721. Details: scale not given: direction of the effect not stated beside the values. The following applies: 10 µM. (In general: In Alpha technology, singlet oxygen from a donor bead excites a nearby acceptor bead.)
The next experiment has as its system Trypanosoma cruzi. Briefly: Trypanosoma cruzi phosphomannomutase and mannose-1-phosphate guanylyltransferase assay. It is filed as functional. Also noted: scale not given: direction of the effect not stated beside the values. The following applies: 10 µM.
Experiment [6] has as its target T3, Arginase-2, mitochondrial (Homo sapiens) (UniProt P78540).
T3 sequence (whole entry): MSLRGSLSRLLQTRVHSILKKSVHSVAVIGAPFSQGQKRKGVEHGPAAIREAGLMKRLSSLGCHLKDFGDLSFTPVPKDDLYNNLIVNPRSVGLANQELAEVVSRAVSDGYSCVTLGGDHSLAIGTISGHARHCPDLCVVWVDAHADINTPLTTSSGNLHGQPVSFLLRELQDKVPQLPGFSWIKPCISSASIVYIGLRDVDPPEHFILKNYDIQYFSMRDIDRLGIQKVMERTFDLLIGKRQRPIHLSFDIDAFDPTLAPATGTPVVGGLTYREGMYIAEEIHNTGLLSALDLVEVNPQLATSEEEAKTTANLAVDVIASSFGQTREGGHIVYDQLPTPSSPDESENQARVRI
Briefly: in vitro enzyme assay to detect the production of urea directly proportional to the activity of Arginase II. It is filed as functional. Details: scale not given: in the data most compounds retested in dose-response had high values. The following applies: 33.3 µM.

Experiment [7] concerns the target T4, Proteasome subunit beta (Trypanosoma cruzi) (UniProt O96673).
T4 sequence (whole entry): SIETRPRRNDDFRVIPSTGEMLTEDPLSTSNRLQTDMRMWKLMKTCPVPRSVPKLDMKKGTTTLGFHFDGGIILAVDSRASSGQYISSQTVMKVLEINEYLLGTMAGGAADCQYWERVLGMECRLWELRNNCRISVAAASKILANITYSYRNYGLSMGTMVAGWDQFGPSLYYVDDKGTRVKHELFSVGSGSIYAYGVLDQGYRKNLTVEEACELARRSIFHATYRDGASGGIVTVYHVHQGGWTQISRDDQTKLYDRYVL
Briefly: Trypanosoma cruzi proteasome chymotrypsin-like activity (TcProtChymo) assay. The experiment is classed as functional. Also noted: scale not given: in the data most compounds retested in dose-response had high values. The following applies: 9.37 µM.

A further experiment is filed under the species Homo sapiens. Description: To identify inhibition of the IFN signalling (Jak-Stat) pathway via expression of an eGFP reporter gene under the control of an IFN-stimulated response element (ISRE) containing MxA promoter. Details: scale not given: direction of the effect not stated beside the values. The following applies: 30 µM. The experiment is classed as functional. In general terms: In a reporter assay the amount or activity of a reporter protein is the signal.

Experiment [8] has as its target T5, Tyrosyl-tRNA synthetase, putative (Trypanosoma cruzi (strain CL Brener)) (UniProt Q4DSP6).
T5 sequence (whole entry): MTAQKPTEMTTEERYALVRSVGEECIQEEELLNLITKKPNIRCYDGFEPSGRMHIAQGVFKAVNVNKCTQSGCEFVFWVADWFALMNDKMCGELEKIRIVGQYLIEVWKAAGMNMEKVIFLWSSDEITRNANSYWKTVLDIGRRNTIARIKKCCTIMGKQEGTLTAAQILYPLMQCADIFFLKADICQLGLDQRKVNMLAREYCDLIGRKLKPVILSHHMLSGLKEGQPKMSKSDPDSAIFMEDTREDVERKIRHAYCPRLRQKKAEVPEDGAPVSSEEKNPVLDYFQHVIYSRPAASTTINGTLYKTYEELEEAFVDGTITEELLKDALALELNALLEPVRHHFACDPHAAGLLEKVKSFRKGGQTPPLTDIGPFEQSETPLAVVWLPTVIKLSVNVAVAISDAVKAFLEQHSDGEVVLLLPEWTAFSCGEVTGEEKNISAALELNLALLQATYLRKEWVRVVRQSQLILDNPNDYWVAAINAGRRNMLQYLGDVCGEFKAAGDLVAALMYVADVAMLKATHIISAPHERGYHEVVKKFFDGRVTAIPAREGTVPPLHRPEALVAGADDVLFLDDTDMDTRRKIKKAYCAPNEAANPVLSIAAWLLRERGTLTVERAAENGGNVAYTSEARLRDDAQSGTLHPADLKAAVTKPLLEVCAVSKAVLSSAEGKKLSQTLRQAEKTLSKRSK
Briefly: Trypanosoma cruzi tyrosyl tRNA synthetase (TcYRS) _High Tyrosine SOP. The experiment is classed as functional. Also noted: scale not given: in the data most compounds retested in dose-response had high values. The following applies: 30 µM.

For experiment [9], the target named is T5, Tyrosyl-tRNA synthetase, putative (Trypanosoma cruzi (strain CL Brener)). Description: Trypanosoma cruzi tyrosyl tRNA synthetase (TcYRS) SOP. The experiment is classed as functional. Details: scale not given: direction of the effect not stated beside the values. The following applies: 30 µM.
For experiment [10], the target named is Chromo domain-containing protein 1 (Saccharomyces cerevisiae (strain ATCC 204508 / S288c) (Baker's yeast)) (UniProt P32657). Description: ScCHD-1 Enzyme Inhibition Assay. Details: scale not given: in the data most compounds retested in dose-response had high values. It is filed as functional. The following applies: 30 µM.
Sequence of Chromo domain-containing protein 1 (Saccharomyces cerevisiae (strain ATCC 204508 / S288c) (Baker's yeast)) (P32657 whole entry, the tested form may be a part): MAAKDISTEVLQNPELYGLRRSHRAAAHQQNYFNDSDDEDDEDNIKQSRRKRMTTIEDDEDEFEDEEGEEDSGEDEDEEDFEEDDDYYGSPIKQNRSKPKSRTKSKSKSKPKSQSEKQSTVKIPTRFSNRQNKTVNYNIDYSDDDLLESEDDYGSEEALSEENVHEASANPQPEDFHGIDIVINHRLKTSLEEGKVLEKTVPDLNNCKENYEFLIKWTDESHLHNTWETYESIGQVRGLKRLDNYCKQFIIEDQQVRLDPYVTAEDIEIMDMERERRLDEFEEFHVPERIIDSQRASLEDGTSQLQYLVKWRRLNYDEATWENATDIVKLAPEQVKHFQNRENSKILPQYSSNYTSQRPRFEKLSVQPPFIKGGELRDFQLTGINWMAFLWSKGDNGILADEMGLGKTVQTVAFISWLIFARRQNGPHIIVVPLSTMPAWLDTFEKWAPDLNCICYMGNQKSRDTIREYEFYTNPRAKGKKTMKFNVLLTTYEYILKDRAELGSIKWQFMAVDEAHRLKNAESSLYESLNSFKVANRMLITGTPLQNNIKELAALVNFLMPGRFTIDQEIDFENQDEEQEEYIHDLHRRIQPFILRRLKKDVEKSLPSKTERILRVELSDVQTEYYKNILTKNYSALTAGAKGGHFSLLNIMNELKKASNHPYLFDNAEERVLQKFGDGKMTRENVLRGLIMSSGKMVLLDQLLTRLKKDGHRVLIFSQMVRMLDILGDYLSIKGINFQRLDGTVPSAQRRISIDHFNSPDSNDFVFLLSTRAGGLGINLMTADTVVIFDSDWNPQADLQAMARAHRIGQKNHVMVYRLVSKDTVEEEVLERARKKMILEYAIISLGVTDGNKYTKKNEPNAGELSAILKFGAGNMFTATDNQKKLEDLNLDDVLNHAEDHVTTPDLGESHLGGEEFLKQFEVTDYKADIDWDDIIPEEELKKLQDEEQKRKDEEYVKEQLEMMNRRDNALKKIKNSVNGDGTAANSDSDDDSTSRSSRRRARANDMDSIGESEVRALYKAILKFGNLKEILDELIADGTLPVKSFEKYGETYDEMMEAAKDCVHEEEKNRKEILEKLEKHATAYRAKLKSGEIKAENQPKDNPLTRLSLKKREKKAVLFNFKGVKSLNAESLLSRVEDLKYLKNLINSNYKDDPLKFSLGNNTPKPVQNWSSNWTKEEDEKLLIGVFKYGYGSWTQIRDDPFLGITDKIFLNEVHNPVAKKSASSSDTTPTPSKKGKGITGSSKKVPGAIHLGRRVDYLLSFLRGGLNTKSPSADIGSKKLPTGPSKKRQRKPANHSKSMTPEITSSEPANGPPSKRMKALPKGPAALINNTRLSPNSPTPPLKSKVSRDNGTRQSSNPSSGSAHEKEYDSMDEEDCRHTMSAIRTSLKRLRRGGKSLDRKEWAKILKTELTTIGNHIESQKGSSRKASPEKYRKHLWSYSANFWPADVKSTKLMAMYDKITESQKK

For part of these data: Results with a measured potency or affinity are listed apart.

Sequence of Sialic acid-binding Ig-like lectin 9 (Homo sapiens) (Q9Y336 whole entry): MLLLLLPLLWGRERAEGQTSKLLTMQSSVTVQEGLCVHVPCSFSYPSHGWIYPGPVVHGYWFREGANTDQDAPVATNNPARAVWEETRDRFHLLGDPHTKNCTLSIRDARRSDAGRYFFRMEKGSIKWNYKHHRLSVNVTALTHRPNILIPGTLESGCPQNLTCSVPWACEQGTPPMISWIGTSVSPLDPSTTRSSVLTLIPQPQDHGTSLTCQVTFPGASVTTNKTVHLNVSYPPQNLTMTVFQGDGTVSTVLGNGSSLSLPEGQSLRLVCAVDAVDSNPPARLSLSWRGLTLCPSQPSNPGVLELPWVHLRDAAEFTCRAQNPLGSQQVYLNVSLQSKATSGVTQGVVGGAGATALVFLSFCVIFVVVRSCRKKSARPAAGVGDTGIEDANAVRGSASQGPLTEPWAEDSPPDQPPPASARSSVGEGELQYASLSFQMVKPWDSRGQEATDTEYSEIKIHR

In the case of `O=C(c1ccc(F)c(Cl)c1)N1C[C@@H]2CC[C@H](C1)N(Cc1ccccc1)C2`, the PXC50 in experiment [1] (MAX_EFFECT 29.03225806), in [1] (MAX_EFFECT 41.91419142) and in experiment [1] (MAX_EFFECT 44.92753623) was less than 4 in each case. The Percent Effect in experiment [2] is -1.36%; in experiment [3], -13.7%; in experiment [4], 5.89%; in experiment [5], 19.2%; with Trypanosoma cruzi it was -6.15%; in experiment [6], 1.6%. For the same compound, the Percent Effect in experiment [7] was 11.2%; in the experiment filed under Homo sapiens it was -10.1%; in experiment [8], 11.5%; in experiment [9] it was 25.9%; in [10], 0.975%.

With `Cc1nccn1CCCn1cncc1-c1ccc2c(c1)CCC(C)N2C` (stereo not given), the PXC50 in experiment [1] (BOTTOM 4.710746105, HILLSLOPE 1.396694103, MAX_EFFECT 77.77777778, TOP 100.0) was 4.36; in experiment [1] (BOTTOM 4.776972445, HILLSLOPE 4.284267496, MAX_EFFECT 55.70469799, TOP 54.26344413) it was 4.56; in [1] (BOTTOM 5.773645077, HILLSLOPE 1.775302265, MAX_EFFECT 72.6169844, TOP 100.0) it was 4.22; in experiment [1] (MAX_EFFECT 2.857142857), less than 4; in experiment [1] (MAX_EFFECT 4.347826087), less than 4.

On to `CC1CCN(c2ccc(C(=O)N3CCCC3c3ccc[nH]3)cn2)CC1` (stereo not given), for which the PXC50 in experiment [1] (BOTTOM 1.515439463, HILLSLOPE 1.666598775, MAX_EFFECT 83.87715931, TOP 100.0) amounted to 4.46; in experiment [1] (BOTTOM -1.123012713, HILLSLOPE 2.407877124, MAX_EFFECT 92.83154122, TOP 98.62534766), 4.49; in experiment [1] (BOTTOM -1.142129641, HILLSLOPE 1.640897748, MAX_EFFECT 81.18022329, TOP 100.0) it was 4.4; in [1] (BOTTOM -13.95110743, HILLSLOPE 2.091757253, MAX_EFFECT 73.91304348, TOP 74.65708324) it was 4.71; in experiment [1] (BOTTOM -19.81350398, HILLSLOPE 1.3052719, MAX_EFFECT 84.15841584, TOP 92.57854766) it was 4.84. For the same compound, the Percent Effect in experiment [4] was -6.21%.

As for `CN(c1ncnc2ccccc12)C1CCCN(c2cccnn2)C1` (stereo not given), the PXC50 in experiment [1] (BOTTOM 0.59496429, HILLSLOPE 1.142527095, MAX_EFFECT 61.72248804, TOP 100.0) stood at 4.15; in experiment [1] (BOTTOM 4.775047561, HILLSLOPE 1.968197794, MAX_EFFECT 73.89635317, TOP 73.89635317) it was 4.48; in experiment [1] (BOTTOM 7.086189247, HILLSLOPE 1.125976509, MAX_EFFECT 60.07005254, TOP 100.0), 4.1; in experiment [1] (BOTTOM 8.519162934, HILLSLOPE 1.512392504, MAX_EFFECT 75.36231884, TOP 100.0), 4.28; in [1] (BOTTOM -1.496045735, HILLSLOPE 1.12468747, MAX_EFFECT 69.3877551, TOP 100.0) it was 4.34.
